Laboratory results reported in the supplement of paper PMC8728848.
Shown is part of a subset that was picked to be rich in the strongest signals.

Columns and labels:
Experiment in all cases: glycan array binding signal (z-score within array); higher = stronger binding
Settings in all cases: glycan notation: IUPAC condensed, linker removed
[1] = target: Fuc(a1-2)Gal(b1-3)GlcNAc(b1-3)[Fuc(a1-3)[Gal(b1-4)]GlcNAc(b1-6)]Gal(b1-4)Glc
Procedure, shortened: (§1)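 Negative Z-scores can be read as non-binding. The Z-score is calculated within each array and then averaged across arrays of one protein sequence at different concentrations or buffers and across linkers. Arrays, 3228 in all, were curated from the Consortium for Functional Glycomics database and kept only where the protein sequence was available.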

[2] = target: Fuc(a1-2)Gal(b1-3)[Fuc(a1-4)]GlcNAc(b1-2)Man(a1-3)[Fuc(a1-2)Gal(b1-3)[Fuc(a1-4)]GlcNAc(b1-2)Man(a1-3)]Man(b1-4)GlcNAc(b1-4)GlcNAc
Procedure, shortened: as §1

[3] = target: Fuc(a1-2)Gal(b1-4)GlcNAc(b1-2)Man(a1-3)[Fuc(a1-2)Gal(b1-4)GlcNAc(b1-2)Man(a1-6)]Man(b1-4)GlcNAc(b1-4)GlcNAc
Procedure, shortened: as §1

[4] = target: Fuc(a1-2)Gal(b1-4)GlcNAc(b1-2)Man(a1-3)[Fuc(a1-2)Gal(b1-4)GlcNAc(b1-2)Man(a1-6)]Man(b1-4)GlcNAc(b1-4)[Fuc(a1-6)]GlcNAc
Procedure, shortened: as §1

[5] = target: Fuc(a1-2)Gal(b1-4)GlcNAc(b1-3)[Fuc(a1-3)[Gal(b1-4)]GlcNAc(b1-6)]Gal(b1-4)Glc
Procedure, shortened: as §1

[6] = target: Fuc(a1-2)Gal(b1-4)GlcNAc(b1-6)GalNAc
Procedure, shortened: as §1

[7] = target: Fuc(a1-2)Gal6S(b1-3)GlcNAc6S
Procedure, shortened: as §1

[8] = target: Fuc(a1-2)Gal6S(b1-4)GlcNAc
Procedure, shortened: as §1

[9] = target: Fuc(a1-2)[Gal(a1-3)]Gal(b1-3)GlcNAc(b1-6)GalNAc
Procedure, shortened: as §1

[10] = target: Fuc(a1-2)[Gal(a1-3)]Gal(b1-4)GlcNAc(b1-2)Man(a1-3)[Fuc(a1-2)[Gal(a1-3)]Gal(b1-4)GlcNAc(b1-2)Man(a1-6)]Man(b1-4)GlcNAc(b1-4)GlcNAc
Procedure, shortened: as §1

[11] = target: Fuc(a1-2)[GalNAc(a1-3)]Gal(b1-4)GlcNAc(b1-3)[Fuc(a1-2)[GalNAc(a1-3)]Gal(b1-4)GlcNAc(b1-6)]GalNAc
Procedure, shortened: as §1

[12] = target: Fuc(a1-3)[Gal(b1-4)]GlcNAc(b1-3)GalNAc
Procedure, shortened: as §1

[13] = target: Gal(b1-3)GlcNAc(b1-3)Gal(b1-4)GlcNAc(b1-3)Gal(b1-4)GlcNAc(b1-2)[Gal(b1-3)GlcNAc(b1-3)Gal(b1-4)GlcNAc(b1-3)Gal(b1-4)GlcNAc(b1-6)]Man(a1-6)[Gal(b1-3)GlcNAc(b1-3)Gal(b1-4)GlcNAc(b1-3)Gal(b1-4)GlcNAc(b1-2)Man(a1-3)]Man(b1-4)GlcNAc(b1-4)[Fuc(a1-6)]GlcNAc
Procedure, shortened: as §1

[14] = target: Gal(b1-3)GlcNAc(b1-3)Gal(b1-4)GlcNAc(b1-6)[Gal(b1-3)GlcNAc(b1-3)]Gal(b1-4)Glc
Procedure, shortened: as §1

[15] = target: Gal(b1-3)GlcNAc(b1-6)GalNAc
Procedure, shortened: as §1

[16] = target: Gal(b1-3)[Fuc(a1-4)]GlcNAc(b1-2)Man(a1-3)[Gal(b1-3)[Fuc(a1-4)]GlcNAc(b1-2)Man(a1-6)]Man(b1-4)GlcNAc(b1-4)GlcNAc
Procedure, shortened: as §1

[17] = target: Gal(b1-4)GlcNAc(b1-2)[Gal(b1-4)GlcNAc(b1-6)]Man(a1-6)[GlcNAc(b1-4)][Gal(b1-4)GlcNAc(b1-2)[Gal(b1-4)GlcNAc(b1-4)]Man(a1-3)]Man(b1-4)GlcNAc(b1-4)[Fuc(a1-6)]GlcNAc
Procedure, shortened: as §1

[18] = target: Gal(b1-4)GlcNAc(b1-3)Gal(b1-4)GlcNAc(b1-3)Gal(b1-4)GlcNAc(b1-3)Gal(b1-4)GlcNAc(b1-2)[Gal(b1-4)GlcNAc(b1-3)Gal(b1-4)GlcNAc(b1-3)Gal(b1-4)GlcNAc(b1-3)Gal(b1-4)GlcNAc(b1-6)]Man(a1-6)[Gal(b1-4)GlcNAc(b1-3)Gal(b1-4)GlcNAc(b1-3)Gal(b1-4)GlcNAc(b1-3)Gal(b1-4)GlcNAc(b1-2)Man(a1-3)]Man(b1-4)GlcNAc(b1-4)[Fuc(a1-6)]GlcNAc
Procedure, shortened: as §1

[19] = target: Gal(b1-4)GlcNAc(b1-3)Gal(b1-4)[Fuc(a1-3)GlcNAc(b1-6)]Gal(b1-4)Glc
Procedure, shortened: as §1

[20] = target: Gal(b1-4)GlcNAc(b1-6)Gal(b1-4)GlcNAc(b1-6)GalNAc
Procedure, shortened: as §1

[21] = target: Gal3S(b1-4)[Fuc(a1-3)]Glc6S
Procedure, shortened: as §1

[22] = target: Gal3S(b1-4)[Fuc(a1-3)]GlcNAc
Procedure, shortened: as §1

GalNAc(b1-4)GlcNAc = target: GalNAc(b1-4)GlcNAc
Procedure, shortened: as §1

GalNAc4S6S(b1-4)GlcNAc = target: GalNAc4S6S(b1-4)GlcNAc
Procedure, shortened: as §1

Glc(a1-4)Glc = target: Glc(a1-4)Glc
Procedure, shortened: as §1

Glc(a1-6)Glc(a1-6)Glc = target: Glc(a1-6)Glc(a1-6)Glc
Procedure, shortened: as §1

Glc(b1-4)Glc = target: Glc(b1-4)Glc
Procedure, shortened: as §1

[23] = target: GlcNAc(a1-3)Gal(b1-4)GlcNAc
Procedure, shortened: as §1

[24] = target: GlcNAc(a1-4)Gal(b1-4)GlcNAc(b1-3)Gal(b1-4)[Fuc(a1-3)]GlcNAc(b1-3)Gal(b1-4)[Fuc(a1-3)]GlcNAc
Procedure, shortened: as §1

[25] = target: GlcNAc(a1-6)Gal(b1-4)GlcNAc
Procedure, shortened: as §1

[26] = target: GlcNAc(b1-3)Gal(b1-4)GlcNAc(b1-2)[GlcNAc(b1-3)Gal(b1-4)GlcNAc(b1-6)]Man(a1-6)[GlcNAc(b1-3)Gal(b1-4)GlcNAc(b1-2)Man(a1-3)]Man(b1-4)GlcNAc(b1-4)GlcNAc
Procedure, shortened: as §1

[27] = target: GlcNAc(b1-3)Gal(b1-4)GlcNAc(b1-3)Gal(b1-4)GlcNAc(b1-2)Man(a1-3)[GlcNAc(b1-3)Gal(b1-4)GlcNAc(b1-3)Gal(b1-4)GlcNAc(b1-2)Man(a1-6)]Man(b1-4)GlcNAc(b1-4)[Fuc(a1-6)]GlcNAc
Procedure, shortened: as §1

[28] = target: GlcNAc(b1-3)Gal(b1-4)GlcNAc(b1-3)[GlcNAc(b1-3)Gal(b1-4)GlcNAc(b1-3)]GalNAc
Procedure, shortened: as §1

[29] = target: GlcNAc6S(b1-3)Gal(b1-4)GlcNAc
Procedure, shortened: as §1

Man(a1-2)Man(a1-3)Man = target: Man(a1-2)Man(a1-3)Man
Procedure, shortened: as §1

[30] = target: Man(a1-2)Man(a1-6)[Man(a1-3)]Man(a1-6)[Man(a1-2)Man(a1-2)Man(a1-3)]Man
Procedure, shortened: as §1

[31] = target: Man(a1-3)[Man(a1-6)]Man(a1-6)[Man(a1-3)]Man
Procedure, shortened: as §1

MurNAc(b1-4)GlcNAc = target: MurNAc(b1-4)GlcNAc
Procedure, shortened: as §1

[32] = target: Neu5Ac(a2-3)Gal(b1-3)GalNAc(b1-3)Gal(b1-4)GlcNAc
Procedure, shortened: as §1

[33] = target: Neu5Ac(a2-3)Gal(b1-3)GlcNAc(b1-2)Man(a1-3)[Neu5Ac(a2-3)Gal(b1-3)GlcNAc(b1-2)Man(a1-6)]Man(b1-4)GlcNAc(b1-4)GlcNAc
Procedure, shortened: as §1

[34] = target: Neu5Ac(a2-3)Gal(b1-3)[GlcNAc(b1-6)]GalNAc
Procedure, shortened: as §1

[35] = target: Neu5Ac(a2-3)Gal(b1-4)GlcNAc(b1-2)Man(a1-3)[GlcNAc(b1-4)][Neu5Ac(a2-3)Gal(b1-4)GlcNAc(b1-2)Man(a1-6)]Man(b1-4)GlcNAc(b1-4)GlcNAc
Procedure, shortened: as §1

[36] = target: Neu5Ac(a2-3)Gal(b1-4)GlcNAc(b1-2)Man(a1-3)[Neu5Ac(a2-3)Gal(b1-4)GlcNAc(b1-2)Man(a1-6)]Man(b1-4)GlcNAc(b1-4)[Fuc(a1-6)]GlcNAc
Procedure, shortened: as §1

[37] = target: Neu5Ac(a2-3)Gal(b1-4)GlcNAc(b1-3)[Neu5Ac(a2-3)Gal(b1-4)GlcNAc(b1-6)]GalNAc
Procedure, shortened: as §1

[38] = target: Neu5Ac(a2-3)Gal(b1-4)GlcNAc(b1-6)[Gal(b1-3)]GalNAc
Procedure, shortened: as §1

[39] = target: Neu5Ac(a2-3)Gal(b1-4)[Fuc(a1-3)]GlcNAc(b1-3)Gal
Procedure, shortened: as §1

[40] = target: Neu5Ac(a2-3)Gal(b1-4)[Fuc(a1-3)]GlcNAc(b1-6)[Neu5Ac(a2-3)Gal(b1-3)]GalNAc
Procedure, shortened: as §1

[41] = target: Neu5Ac(a2-3)Gal6S(b1-4)[Fuc(a1-3)]GlcNAc
Procedure, shortened: as §1

Neu5Ac(a2-3)GalNAc = target: Neu5Ac(a2-3)GalNAc
Procedure, shortened: as §1

[42] = target: Neu5Ac(a2-6)Gal(b1-4)GlcNAc(b1-2)Man(a1-6)[GlcNAc(b1-2)Man(a1-3)]Man(b1-4)GlcNAc(b1-4)GlcNAc
Procedure, shortened: as §1

[43] = target: Neu5Ac(a2-6)GlcNAc(b1-4)GlcNAc
Procedure, shortened: as §1

[44] = target: Neu5Ac(a2-8)Neu5Ac(a2-8)Neu5Ac
Procedure, shortened: as §1

[45] = target: Neu5Gc(a2-3)Gal(b1-4)GlcNAc
Procedure, shortened: as §1

B1: GST Gap3 (Streptococcus parasanguinis) (protein)
chain: MTKQLISEIYWNEIRKGENYLYGSQIKFQEDLVNFYNPQLASGKPIVTFKSRTNYQGDRHSPDLPILIQGNRYLLEYQIDAVPANSFFLQLDFFNRQAEQIESIVLRNSGESFIFPKDTFTYTLTLMSAGCQSVTYQKFMIYDINDEEKKNHIVENRYLRELLPKDLDLVKNLIEYI
[1]
  glycan array binding signal (z-score): -0.027
[2]
  glycan array binding signal (z-score): 2.3
[3]
  glycan array binding signal (z-score): 3.16
[4]
  glycan array binding signal (z-score): -0.105
[5]
  glycan array binding signal (z-score): -0.573
[6]
  glycan array binding signal (z-score): -0.108
[7]
  glycan array binding signal (z-score): 2.06
[8]
  glycan array binding signal (z-score): -0.073
[9]
  glycan array binding signal (z-score): -0.112
[10]
  glycan array binding signal (z-score): 0.383
[11]
  glycan array binding signal (z-score): -0.377
[12]
  glycan array binding signal (z-score): 0.287
[13]
  glycan array binding signal (z-score): 4.03
[14]
  glycan array binding signal (z-score): 0.052
[15]
  glycan array binding signal (z-score): 0.002
[16]
  glycan array binding signal (z-score): 3.61
[17]
  glycan array binding signal (z-score): 0.228
[18]
  glycan array binding signal (z-score): 2.32
[19]
  glycan array binding signal (z-score): -0.093
[20]
  glycan array binding signal (z-score): -0.125
[21]
  glycan array binding signal (z-score): 1.61
[22]
  glycan array binding signal (z-score): -0.723
GalNAc(b1-4)GlcNAc
  glycan array binding signal (z-score): 0.123
GalNAc4S6S(b1-4)GlcNAc
  glycan array binding signal (z-score): -0.267
Glc(a1-4)Glc
  glycan array binding signal (z-score): 3.14
Glc(a1-6)Glc(a1-6)Glc
  glycan array binding signal (z-score): 0.005
Glc(b1-4)Glc
  glycan array binding signal (z-score): -0.381
[23]
  glycan array binding signal (z-score): -0.406
[24]
  glycan array binding signal (z-score): 2.24
[25]
  glycan array binding signal (z-score): 0.544
[26]
  glycan array binding signal (z-score): 3.45
[27]
  glycan array binding signal (z-score): 0.269
[28]
  glycan array binding signal (z-score): -0.518
[29]
  glycan array binding signal (z-score): -0.145
Man(a1-2)Man(a1-3)Man
  glycan array binding signal (z-score): -0.273
[30]
  glycan array binding signal (z-score): -0.335
[31]
  glycan array binding signal (z-score): -0.516
MurNAc(b1-4)GlcNAc
  glycan array binding signal (z-score): -0.582
[32]
  glycan array binding signal (z-score): -0.123
[33]
  glycan array binding signal (z-score): -0.211
[34]
  glycan array binding signal (z-score): -0.638
[35]
  glycan array binding signal (z-score): -0.195
[36]
  glycan array binding signal (z-score): 2.2
[37]
  glycan array binding signal (z-score): -0.511
[38]
  glycan array binding signal (z-score): -0.323
[39]
  glycan array binding signal (z-score): -0.462
[40]
  glycan array binding signal (z-score): 3.62
[41]
  glycan array binding signal (z-score): 0.06
Neu5Ac(a2-3)GalNAc
  glycan array binding signal (z-score): -0.101
[42]
  glycan array binding signal (z-score): -0.269
[43]
  glycan array binding signal (z-score): -0.465
[44]
  glycan array binding signal (z-score): 0.585
[45]
  glycan array binding signal (z-score): -0.209
